# Reference: ChEMBL document CHEMBL2218924, “A broad activity screen in support of a chemogenomic map for kinase signalling research and drug discovery” (Biochem J, 2013)
# Legend:
# [1] = biological target: T1, Tyrosine-protein kinase ZAP-70 (Homo sapiens) (UniProt P43403); settings: at 10 µM
# T1 sequence (whole entry): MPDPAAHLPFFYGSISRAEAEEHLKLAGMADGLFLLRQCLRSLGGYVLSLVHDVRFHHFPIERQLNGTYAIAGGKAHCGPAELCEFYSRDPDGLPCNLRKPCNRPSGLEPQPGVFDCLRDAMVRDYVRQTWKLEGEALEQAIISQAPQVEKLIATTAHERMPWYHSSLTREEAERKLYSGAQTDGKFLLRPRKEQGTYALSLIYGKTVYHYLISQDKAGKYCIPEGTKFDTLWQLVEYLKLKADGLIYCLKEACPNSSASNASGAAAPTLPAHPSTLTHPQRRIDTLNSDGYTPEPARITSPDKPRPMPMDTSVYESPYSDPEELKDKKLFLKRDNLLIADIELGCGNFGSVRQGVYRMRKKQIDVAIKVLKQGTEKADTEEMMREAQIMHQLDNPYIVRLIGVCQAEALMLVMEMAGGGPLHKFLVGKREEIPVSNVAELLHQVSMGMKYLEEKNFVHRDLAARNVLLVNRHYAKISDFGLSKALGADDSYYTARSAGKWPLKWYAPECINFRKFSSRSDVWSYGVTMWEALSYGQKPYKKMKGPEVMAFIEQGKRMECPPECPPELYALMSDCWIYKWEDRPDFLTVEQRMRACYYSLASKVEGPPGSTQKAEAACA
# [2] = biological target: T2, Serine/threonine-protein kinase ULK2 (Homo sapiens) (UniProt Q8IYT8); settings: at 1 µM
# T2 sequence (whole entry): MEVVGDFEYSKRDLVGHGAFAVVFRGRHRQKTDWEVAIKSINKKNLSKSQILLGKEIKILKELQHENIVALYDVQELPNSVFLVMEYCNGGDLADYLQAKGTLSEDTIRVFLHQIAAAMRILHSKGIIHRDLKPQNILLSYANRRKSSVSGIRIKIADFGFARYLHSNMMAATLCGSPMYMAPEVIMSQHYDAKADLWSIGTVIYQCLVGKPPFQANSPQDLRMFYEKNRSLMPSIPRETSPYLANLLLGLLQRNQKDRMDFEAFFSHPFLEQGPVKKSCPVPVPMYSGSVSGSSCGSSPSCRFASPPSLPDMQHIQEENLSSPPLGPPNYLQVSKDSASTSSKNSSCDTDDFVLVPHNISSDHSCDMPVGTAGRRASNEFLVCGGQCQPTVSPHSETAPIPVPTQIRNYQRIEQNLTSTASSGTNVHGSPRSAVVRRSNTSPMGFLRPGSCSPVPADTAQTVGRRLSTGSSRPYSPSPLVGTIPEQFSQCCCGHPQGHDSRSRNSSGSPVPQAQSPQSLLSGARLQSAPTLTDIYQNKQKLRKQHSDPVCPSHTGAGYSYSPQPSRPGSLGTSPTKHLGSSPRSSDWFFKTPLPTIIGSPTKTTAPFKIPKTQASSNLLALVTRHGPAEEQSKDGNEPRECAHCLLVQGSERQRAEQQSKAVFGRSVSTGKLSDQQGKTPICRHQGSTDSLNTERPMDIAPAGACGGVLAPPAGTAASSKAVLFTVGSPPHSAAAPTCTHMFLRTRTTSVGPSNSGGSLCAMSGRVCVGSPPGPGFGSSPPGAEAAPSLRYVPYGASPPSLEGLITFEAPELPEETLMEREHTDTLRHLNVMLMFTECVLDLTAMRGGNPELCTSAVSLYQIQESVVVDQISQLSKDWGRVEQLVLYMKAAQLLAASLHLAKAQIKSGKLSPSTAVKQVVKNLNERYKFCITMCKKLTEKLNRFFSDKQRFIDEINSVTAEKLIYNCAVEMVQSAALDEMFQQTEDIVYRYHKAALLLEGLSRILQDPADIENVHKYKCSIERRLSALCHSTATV
# [3] = biological target: T2, Serine/threonine-protein kinase ULK2 (Homo sapiens); settings: at 10 µM
# [4] = biological target: T3, Serine/threonine-protein kinase ULK3 (Homo sapiens) (UniProt Q6PHR2); settings: at 1 µM
# T3 sequence (whole entry): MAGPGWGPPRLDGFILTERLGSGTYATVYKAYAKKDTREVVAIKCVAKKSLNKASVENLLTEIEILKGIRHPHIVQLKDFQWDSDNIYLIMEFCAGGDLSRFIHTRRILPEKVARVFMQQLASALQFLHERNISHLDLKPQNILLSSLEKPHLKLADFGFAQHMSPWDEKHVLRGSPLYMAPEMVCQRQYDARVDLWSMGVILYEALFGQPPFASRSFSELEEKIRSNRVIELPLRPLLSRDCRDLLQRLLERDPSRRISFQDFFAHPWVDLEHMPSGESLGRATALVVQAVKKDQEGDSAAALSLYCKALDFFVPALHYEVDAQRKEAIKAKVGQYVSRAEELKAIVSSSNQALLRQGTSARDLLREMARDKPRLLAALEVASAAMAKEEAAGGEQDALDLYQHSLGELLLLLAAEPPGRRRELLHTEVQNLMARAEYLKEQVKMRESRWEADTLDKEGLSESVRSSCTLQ
# [5] = biological target: T3, Serine/threonine-protein kinase ULK3 (Homo sapiens); settings: at 10 µM
# [6] = biological target: Serine/threonine-protein kinase VRK2 (Homo sapiens) (UniProt Q86Y07); settings: at 1 µM
# Chain of Serine/threonine-protein kinase VRK2 (Homo sapiens) (Q86Y07 whole entry): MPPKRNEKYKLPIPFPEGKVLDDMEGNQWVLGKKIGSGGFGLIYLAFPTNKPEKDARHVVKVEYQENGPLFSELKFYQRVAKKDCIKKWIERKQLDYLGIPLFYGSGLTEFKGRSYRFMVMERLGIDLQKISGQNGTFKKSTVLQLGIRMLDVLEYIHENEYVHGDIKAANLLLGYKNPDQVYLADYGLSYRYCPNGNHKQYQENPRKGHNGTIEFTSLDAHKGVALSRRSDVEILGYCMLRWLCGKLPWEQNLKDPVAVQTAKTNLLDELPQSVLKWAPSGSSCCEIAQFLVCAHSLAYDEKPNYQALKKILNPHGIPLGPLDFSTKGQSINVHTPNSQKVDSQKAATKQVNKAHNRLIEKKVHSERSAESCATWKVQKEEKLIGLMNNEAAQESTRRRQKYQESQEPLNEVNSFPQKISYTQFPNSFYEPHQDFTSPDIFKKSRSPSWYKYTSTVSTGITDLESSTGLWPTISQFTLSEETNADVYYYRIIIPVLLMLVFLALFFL
# [7] = biological target: Serine/threonine-protein kinase VRK2 (Homo sapiens) (UniProt Q86Y07); settings: at 10 µM
# [8] = biological target: Serine/threonine-protein kinase WNK2 (Homo sapiens) (UniProt Q9Y3S1); settings: at 1 µM
# [9] = biological target: Serine/threonine-protein kinase WNK2 (Homo sapiens) (UniProt Q9Y3S1); settings: at 10 µM
# [10] = biological target: Serine/threonine-protein kinase WNK3 (Homo sapiens) (UniProt Q9BYP7); settings: at 1 µM
# Chain of Serine/threonine-protein kinase WNK3 (Homo sapiens) (Q9BYP7 whole entry): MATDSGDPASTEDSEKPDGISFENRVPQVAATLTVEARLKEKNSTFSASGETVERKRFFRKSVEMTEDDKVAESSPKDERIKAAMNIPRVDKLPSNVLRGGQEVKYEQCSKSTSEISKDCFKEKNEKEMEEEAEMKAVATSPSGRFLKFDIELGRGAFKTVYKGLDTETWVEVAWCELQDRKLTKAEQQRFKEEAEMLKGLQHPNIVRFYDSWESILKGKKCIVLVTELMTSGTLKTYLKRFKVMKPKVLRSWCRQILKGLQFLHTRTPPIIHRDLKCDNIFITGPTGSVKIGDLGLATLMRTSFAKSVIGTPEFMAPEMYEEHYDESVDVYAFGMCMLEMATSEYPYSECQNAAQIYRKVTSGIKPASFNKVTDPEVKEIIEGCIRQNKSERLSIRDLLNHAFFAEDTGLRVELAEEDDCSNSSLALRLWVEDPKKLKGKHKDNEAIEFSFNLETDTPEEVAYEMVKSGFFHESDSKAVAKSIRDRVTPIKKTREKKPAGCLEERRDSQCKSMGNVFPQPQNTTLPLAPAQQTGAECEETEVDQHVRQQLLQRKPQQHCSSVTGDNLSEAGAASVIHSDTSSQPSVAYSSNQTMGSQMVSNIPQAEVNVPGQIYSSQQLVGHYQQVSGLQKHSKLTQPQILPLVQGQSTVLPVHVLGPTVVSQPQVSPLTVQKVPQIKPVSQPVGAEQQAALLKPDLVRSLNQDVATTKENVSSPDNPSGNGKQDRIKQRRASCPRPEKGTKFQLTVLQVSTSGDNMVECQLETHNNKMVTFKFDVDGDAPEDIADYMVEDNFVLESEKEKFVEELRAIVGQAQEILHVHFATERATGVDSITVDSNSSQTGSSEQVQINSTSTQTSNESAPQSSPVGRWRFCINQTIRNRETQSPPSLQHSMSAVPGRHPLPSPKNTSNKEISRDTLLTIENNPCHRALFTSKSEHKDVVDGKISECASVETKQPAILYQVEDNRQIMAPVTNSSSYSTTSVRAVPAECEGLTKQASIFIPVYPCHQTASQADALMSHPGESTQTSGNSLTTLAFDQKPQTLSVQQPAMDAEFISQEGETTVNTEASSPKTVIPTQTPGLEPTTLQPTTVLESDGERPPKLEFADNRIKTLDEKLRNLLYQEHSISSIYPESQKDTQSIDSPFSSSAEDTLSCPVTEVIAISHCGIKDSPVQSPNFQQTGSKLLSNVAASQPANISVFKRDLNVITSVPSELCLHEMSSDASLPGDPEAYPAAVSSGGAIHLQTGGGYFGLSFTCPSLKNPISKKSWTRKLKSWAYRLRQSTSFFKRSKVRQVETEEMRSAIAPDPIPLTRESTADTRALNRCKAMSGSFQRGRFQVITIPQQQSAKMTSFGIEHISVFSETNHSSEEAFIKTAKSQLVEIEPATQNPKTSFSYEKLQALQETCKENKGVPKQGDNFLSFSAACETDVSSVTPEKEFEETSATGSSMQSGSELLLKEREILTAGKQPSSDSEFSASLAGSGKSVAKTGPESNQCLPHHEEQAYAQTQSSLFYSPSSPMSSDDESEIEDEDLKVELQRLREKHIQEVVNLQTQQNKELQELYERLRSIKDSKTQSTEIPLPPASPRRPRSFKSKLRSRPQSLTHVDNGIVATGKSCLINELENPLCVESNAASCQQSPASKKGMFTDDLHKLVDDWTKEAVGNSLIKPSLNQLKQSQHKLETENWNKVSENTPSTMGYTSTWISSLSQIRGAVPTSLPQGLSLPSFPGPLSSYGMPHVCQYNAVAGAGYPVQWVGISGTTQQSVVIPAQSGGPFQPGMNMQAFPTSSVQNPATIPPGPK
# [11] = biological target: Serine/threonine-protein kinase WNK3 (Homo sapiens) (UniProt Q9BYP7); settings: at 10 µM
# [12] = biological target: RAF proto-oncogene serine/threonine-protein kinase (Homo sapiens) (UniProt P04049); settings: at 1 µM
# Chain of RAF proto-oncogene serine/threonine-protein kinase (Homo sapiens) (P04049 whole entry): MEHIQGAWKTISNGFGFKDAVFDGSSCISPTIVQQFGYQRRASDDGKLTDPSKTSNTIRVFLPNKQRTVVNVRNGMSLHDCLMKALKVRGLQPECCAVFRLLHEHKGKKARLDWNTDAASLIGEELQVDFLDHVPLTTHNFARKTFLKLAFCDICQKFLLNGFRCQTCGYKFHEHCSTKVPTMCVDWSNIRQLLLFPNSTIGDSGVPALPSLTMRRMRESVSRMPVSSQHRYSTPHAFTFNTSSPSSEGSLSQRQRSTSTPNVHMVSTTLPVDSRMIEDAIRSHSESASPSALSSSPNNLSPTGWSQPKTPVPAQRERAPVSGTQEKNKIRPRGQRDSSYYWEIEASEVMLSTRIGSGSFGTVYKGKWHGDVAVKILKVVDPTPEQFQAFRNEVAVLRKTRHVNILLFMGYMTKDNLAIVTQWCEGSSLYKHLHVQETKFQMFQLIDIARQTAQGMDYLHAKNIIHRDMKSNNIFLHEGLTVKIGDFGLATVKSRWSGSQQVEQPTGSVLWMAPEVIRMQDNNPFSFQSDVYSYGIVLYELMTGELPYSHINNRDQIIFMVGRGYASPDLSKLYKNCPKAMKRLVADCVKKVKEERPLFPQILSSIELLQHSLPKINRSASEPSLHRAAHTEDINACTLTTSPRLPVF
# [13] = biological target: RAF proto-oncogene serine/threonine-protein kinase (Homo sapiens) (UniProt P04049); settings: at 10 µM
# [14] = biological target: Mast/stem cell growth factor receptor Kit (Homo sapiens) (UniProt P10721); settings: at 1 µM
# Chain of Mast/stem cell growth factor receptor Kit (Homo sapiens) (P10721 whole entry): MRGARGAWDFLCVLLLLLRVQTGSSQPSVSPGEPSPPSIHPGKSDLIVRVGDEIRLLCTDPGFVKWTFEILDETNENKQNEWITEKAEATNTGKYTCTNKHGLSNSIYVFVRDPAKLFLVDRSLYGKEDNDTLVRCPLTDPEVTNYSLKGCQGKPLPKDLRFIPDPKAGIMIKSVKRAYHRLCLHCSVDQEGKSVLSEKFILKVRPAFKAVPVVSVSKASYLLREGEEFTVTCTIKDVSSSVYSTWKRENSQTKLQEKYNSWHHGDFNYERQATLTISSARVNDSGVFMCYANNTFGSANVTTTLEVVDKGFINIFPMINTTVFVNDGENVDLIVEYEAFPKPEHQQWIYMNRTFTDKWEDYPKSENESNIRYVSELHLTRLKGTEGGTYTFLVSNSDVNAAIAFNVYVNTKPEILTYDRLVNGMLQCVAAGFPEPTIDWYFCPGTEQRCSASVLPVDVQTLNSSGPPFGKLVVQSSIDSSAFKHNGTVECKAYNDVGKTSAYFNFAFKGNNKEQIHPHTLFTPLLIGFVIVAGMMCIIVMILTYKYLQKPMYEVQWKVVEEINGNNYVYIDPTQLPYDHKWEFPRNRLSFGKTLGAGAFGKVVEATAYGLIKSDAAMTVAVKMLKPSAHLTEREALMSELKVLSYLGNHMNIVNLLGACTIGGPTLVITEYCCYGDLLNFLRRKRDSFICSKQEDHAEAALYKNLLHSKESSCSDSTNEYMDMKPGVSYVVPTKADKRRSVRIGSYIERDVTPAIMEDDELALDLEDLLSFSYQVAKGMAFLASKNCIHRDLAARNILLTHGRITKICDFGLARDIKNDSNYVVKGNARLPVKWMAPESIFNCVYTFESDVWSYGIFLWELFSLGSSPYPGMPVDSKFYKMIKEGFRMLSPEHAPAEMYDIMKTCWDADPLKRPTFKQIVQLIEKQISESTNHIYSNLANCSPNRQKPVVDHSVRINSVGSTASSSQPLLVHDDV
# [15] = biological target: Mast/stem cell growth factor receptor Kit (Homo sapiens) (UniProt P10721); settings: at 10 µM
# [16] = biological target: Tyrosine-protein kinase Yes (Homo sapiens) (UniProt P07947); settings: at 1 µM
# Chain of Tyrosine-protein kinase Yes (Homo sapiens) (P07947 2-543 limits assumed): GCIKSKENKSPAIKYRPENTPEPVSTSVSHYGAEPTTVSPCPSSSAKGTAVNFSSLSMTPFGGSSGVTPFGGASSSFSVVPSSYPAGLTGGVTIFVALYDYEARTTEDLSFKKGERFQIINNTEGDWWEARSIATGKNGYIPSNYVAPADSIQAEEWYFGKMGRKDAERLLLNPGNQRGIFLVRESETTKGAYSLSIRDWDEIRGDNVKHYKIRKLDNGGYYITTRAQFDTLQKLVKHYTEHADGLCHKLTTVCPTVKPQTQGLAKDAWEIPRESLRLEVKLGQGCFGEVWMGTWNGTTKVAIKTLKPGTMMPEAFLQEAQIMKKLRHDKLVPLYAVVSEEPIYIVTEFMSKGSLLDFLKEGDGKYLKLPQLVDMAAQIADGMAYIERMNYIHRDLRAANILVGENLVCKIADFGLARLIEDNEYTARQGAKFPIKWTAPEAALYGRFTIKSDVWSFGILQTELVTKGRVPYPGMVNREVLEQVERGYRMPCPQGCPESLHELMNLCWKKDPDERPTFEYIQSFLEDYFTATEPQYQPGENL
# [17] = biological target: Tyrosine-protein kinase Yes (Homo sapiens) (UniProt P07947); settings: at 10 µM
# [18] = biological target: T1, Tyrosine-protein kinase ZAP-70 (Homo sapiens); settings: at 1 µM
# [19] = biological target: Death-associated protein kinase 3 (Homo sapiens) (UniProt O43293); settings: at 1 µM
# Chain of Death-associated protein kinase 3 (Homo sapiens) (O43293 whole entry, looked up): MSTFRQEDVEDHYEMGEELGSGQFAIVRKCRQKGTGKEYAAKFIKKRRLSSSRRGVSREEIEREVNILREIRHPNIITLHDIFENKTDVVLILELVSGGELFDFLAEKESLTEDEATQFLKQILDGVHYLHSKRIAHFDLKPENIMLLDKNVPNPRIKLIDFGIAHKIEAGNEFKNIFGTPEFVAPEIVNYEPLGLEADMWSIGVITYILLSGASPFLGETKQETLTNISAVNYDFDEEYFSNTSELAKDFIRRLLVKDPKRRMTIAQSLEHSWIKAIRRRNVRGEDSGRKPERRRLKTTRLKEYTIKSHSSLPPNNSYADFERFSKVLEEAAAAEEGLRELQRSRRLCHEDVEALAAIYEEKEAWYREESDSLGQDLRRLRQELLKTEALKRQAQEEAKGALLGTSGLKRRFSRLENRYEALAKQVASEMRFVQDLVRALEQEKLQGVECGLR
# [20] = biological target: Death-associated protein kinase 3 (Homo sapiens) (UniProt O43293); settings: at 10 µM
compound,measurement,setting,value
COc1ccc(OC)c2c(=S)c3ccccc3[nH]c12,residual activity,[1],88%
CC(C)(C)c1cc(C=C(C#N)C#N)cc(Br)c1O,residual activity,[2],113%
same,residual activity,[3],112%
same,residual activity,[4],110%
same,residual activity,[5],99%
same,residual activity,[6],101% (inactive)
same,residual activity,[7],105%
same,residual activity,[8],114% (inactive)
same,residual activity,[9],114%
same,residual activity,[10],111% (inactive)
same,residual activity,[11],105%
same,residual activity,[12],99%
same,residual activity,[13],70%
same,residual activity,[14],113%
same,residual activity,[15],102%
O=C1Nc2ccc3ncsc3c2/C1=C/c1c[nH]cn1,residual activity,[2],37%
same,residual activity,[3],6%
same,residual activity,[4],42%
same,residual activity,[5],7%
same,residual activity,[6],75% (inactive)
same,residual activity,[7],26%
same,residual activity,[8],89% (inactive)
same,residual activity,[9],57%
same,residual activity,[10],84% (inactive)
same,residual activity,[11],67%
same,residual activity,[16],52%
same,residual activity,[17],9%
same,residual activity,[18],102%
same,residual activity,[1],101%
same,residual activity,[19],68%
same,residual activity,[20],50%
same,residual activity,[12],48%
same,residual activity,[13],35%
same,residual activity,[14],25%
same,residual activity,[15],4%
Cc1ccc(S(=O)(=O)/C=C/C#N)cc1,residual activity,[1],118%
O=C1c2ccccc2-c2nc3nnnn3nc21,residual activity,[2],110%
same,residual activity,[3],103%
same,residual activity,[6],116% (inactive)
same,residual activity,[7],102%
same,residual activity,[10],115% (inactive)
same,residual activity,[11],103%
same,residual activity,[18],111%
same,residual activity,[1],120%
same,residual activity,[20],114%
same,residual activity,[13],101%
Fc1ccc(-c2nc3n(c2-c2ccncc2)CCS3)cc1,residual activity,[1],124%
CCN(CC)CCNC(=O)c1c(C)[nH]c(/C=C2\C(=O)Nc3ccc(Cl)cc32)c1C,residual activity,[1],77%
Nc1nc(Nc2ccc(S(N)(=O)=O)cc2)nn1C(=S)Nc1c(F)cccc1F,residual activity,[1],86%
COc1ccc(C(=O)Nc2sc3c(c2C(N)=O)CCCC3)cc1OC,residual activity,[1],114%
Oc1ccc(-c2nc(-c3ccc(F)cc3)c(-c3ccncc3)[nH]2)cc1,residual activity,[13],1%
